Laboratory results as given in PubChem BioAssay AID1159580 (chemical genetic matrix, 2015).
Where “and” joins values, the source holds several entries; their conditions need not be identical. Identical values can stand only once. Hit rate of the full screen: of about 5,500 compounds, about 2,000 (36%) were called active. About 18% were inconclusive and are not listed. No stated cut-off is given here; in the data, active means normalized growth mostly below about 0.91 (no sharp cut-off); inconclusive means no clear call, values can overlap the other calls; inactive means mostly above about 0.92. This is one part of the list.

Assay: chemical genetic growth profiling, strain panel (AID 1159580);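 further: tested at 20 µM; growth read once vehicle control cultures reached saturation at 30 °C; 1 = growth at the plate median or of vehicle wells; lower values mean less growth of the strain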
Details: S. cerevisiae deletion strains, growth OD

Measured: normalized growth

Cc1ccc(C(=O)c2ccc(CC(=O)O)n2C)cc1
inactive: locus YAL021C, strain ccr4, hits give low values 1.03 | locus YAL026C, strain drs2, hits give low values 1.02 | locus YAL030W, strain snc1, hits give low values 1.01 | locus YBL061C, strain skt5, hits give low values 1.01 | locus YBR009C, strain hhf1, hits give low values 0.973 | locus YBR021W, strain FUR4, hits give low values 1.01 | locus YBR023C, strain chs3, hits give low values 1 | locus YBR229C, strain ROT2, hits give low values 1 | locus YBR231C, strain swc5, hits give low values 1.02 | locus YBR279W, strain paf1, hits give low values 1 | locus YCL011C, strain gbp2, hits give low values 0.999 | locus YCL016C, strain dcc1, hits give low values 0.996 | locus YCL029C, strain bik1, hits give low values 0.968 | locus YCL061C, strain MRC1, hits give low values 0.995 | locus YCL069W, strain vba3, hits give low values 0.986 | locus YCR088W, strain abp1, hits give low values 1 | locus YDL005C, strain med2, hits give low values 1.03 | locus YDL035C, strain GPR1, hits give low values 1.01 | locus YDL040C, strain nat1, hits give low values 1.01 | locus YDL074C, strain BRE1, hits give low values 1.01 | locus YDL101C, strain DUN1, hits give low values 1.01 | locus YDL134C, strain PPH21, hits give low values 0.996 | locus YDL185W, strain tfp1, hits give low values 0.977 | locus YDL192W, strain arf1, hits give low values 0.98 | locus YDR001C, strain nth1, hits give low values 1 | locus YDR069C, strain doa4, hits give low values 0.999 | locus YDR101C, strain arx1, hits give low values 0.985 | locus YDR137W, strain rgp1, hits give low values 1 | locus YDR150W, strain NUM1, hits give low values 1.01 | locus YDR159W, strain sac3, hits give low values 0.956 | locus YDR162C, strain NBP2, hits give low values 0.995 | locus YDR195W, strain ref2 1.03 | locus YDR297W, strain sur2, hits give low values 0.991 | locus YDR318W, strain mcm21, hits give low values 0.956 | locus YDR334W, strain swr1, hits give low values 1.01 | locus YDR335W, strain msn5, hits give low values 1.01 | locus YDR388W, hits give low values 0.972 | locus YDR392W, strain spt3, hits give low values 0.88 | locus YDR502C, strain sam2, hits give low values 0.97 | locus YEL003W, strain gim4, hits give low values 1.01 | locus YEL037C, strain rad23, hits give low values 0.999 | locus YEL061C, strain CIN8 (second series), hits give low values 0.999 | locus YEL061C, strain CIN8, hits give low values 0.998 | locus YER015W, strain faa2, hits give low values 1.01 | locus YER016W, strain bim1, hits give low values 0.999 | locus YER110C, hits give low values 0.969 | locus YER111C, strain swi4, hits give low values 1.01 | locus YER155C, strain BEM2 (second series), hits give low values 0.957 | locus YER155C, strain BEM2, hits give low values 0.996 | locus YER167W, strain BCK2, hits give low values 0.998 | locus YFR010W, strain ubp6, hits give low values 0.997 | locus YGL078C, strain dbp3, hits give low values 0.977 | locus YGL086W, strain mad1, hits give low values 0.985 | locus YGL167C, strain pmr1, hits give low values 1.01 | locus YGL173C, strain kem1, hits give low values 0.985 | locus YGL227W, strain vid30, hits give low values 1 | locus YGL240W, strain doc1, hits give low values 1.01 | locus YGL248W, strain PDE1, hits give low values 1.02 | locus YGL253W, strain hxk2, hits give low values 0.992 | locus YGR078C, strain PAC10, hits give low values 1 | locus YGR135W, strain pre9, hits give low values 0.97 | locus YGR229C, strain SMI1, hits give low values 1.01 | locus YGR252W, strain gcn5, hits give low values 0.975 | locus YHR013C, strain ard1, hits give low values 1.03 | locus YHR027C, strain rpn1, hits give low values 1.01 | locus YHR030C, strain SLT2, hits give low values 1 and 0.957 | locus YHR079C, strain IRE1 (second series), hits give low values 0.964 | locus YHR079C, strain IRE1, hits give low values 0.976 | locus YHR094C, strain hxt1, hits give low values 0.973 | locus YHR129C, strain ARP1, hits give low values 1 | locus YHR142W, strain chs7, hits give low values 1.02 | locus YHR200W, strain rpn10, hits give low values 0.979 | locus YIL066C, strain RNR3, hits give low values 1 | locus YIL073C, strain SPO22, hits give low values 0.924 | locus YIL125W, strain kgd1, hits give low values 0.985 | locus YIR030C, strain dcg1, hits give low values 0.978 | locus YJL092W, strain hpr5, hits give low values 1.02 | locus YJL095W, strain BCK1 (second series), hits give low values 1.02 | locus YJL095W, strain BCK1, hits give low values 1.01 and 0.969 | locus YJL115W, strain asf1, hits give low values 1.03 | locus YJL129C, strain trk1, hits give low values 1.02 | locus YJL134W, strain LCB3, hits give low values 1 | locus YJL154C, strain vps35, hits give low values 1.01 | locus YJL164C, strain tpk1, hits give low values 0.997 | locus YJL166W, strain qcr8, hits give low values 1.02 | locus YJL168C, strain set2, hits give low values 0.975 | locus YJL187C, strain SWE1 (second series), hits give low values 1 | locus YJR043C, strain POL32, hits give low values 0.995 | locus YJR066W, strain TOR1, hits give low values 0.929
